# Assay results taken from PubChem BioAssay (EPA / NIEHS).
# The source made the active and inactive calls. How the source made its calls: active means hit-call score of the fitted dose curve at least 0.9, where 1 is the maximum; inactive means score below 0.9.
# Assay: ATG_BRE_CIS: Attagene CIS-FACTORIAL HepG2 Assay for human Bone Morphogenetic Protein (BMP) Response Element (BRE) (AID 2282933)
# Conditions: HepG2 BMP response element reporter, Attagene transcription factor profiling; actives raise or lower the signal
# Description: ATG_CIS is a cell-based, multiplexed-readout assay that uses HepG2, a human liver cell line, with measurements taken at 24 hours after chemical dosing in a 24-well plate.ATG_BRE_CIS is one of 52 assay component(s) measured or calculated from the ATG_CIS assay. It is designed to make measurements of mRNA induction, a form of inducible reporter, as detected with fluorescence intensity signals by Reverse transcription polymerase chain reaction (RT-PCR) and Capillary electrophoresis technology.Data from the assay component ATG_BRE_CIS was analyzed into 1 assay endpoint. This assay endpoint, ATG_BRE_CIS, was analyzed with bidirectional fitting relative to DMSO as the negative control and baseline of activity. Using a type of inducible reporter, measures of mRNA for gain or loss-of-signal activity can be used to understand the reporter gene at the transcription factor-level as they relate to the gene SMAD1. Furthermore, this assay endpoint can be referred to as a primary readout, because this assay has produced multiple assay endpoints where this one serves a reporter gene function. To generalize the intended target to other relatable targets, this assay endpoint is annotated to the dna binding intended target family, where the subfamily is Smad protein.
# Human liver HepG2 cells are transiently transfected with multiple reporter transcription units (MRTUs) in 6-well plates using FuGene 6 reagent (Roche; 3 ml FuGene/1 mg DNA). The MRTU constructs are regulated by a cis-regulating element (promoter). […] A major difference between the CIS and TRANS system is that in CIS activities of endogenous TFs are measured, whereas the TRANS assay evaluates changes in activities of exogenous, chimeric NR-Gal4 proteins. […] At the end of 24 hour incubation, total RNA was isolated using TriZol reagent (Invitrogen). The isolated RNA is then reverse-transcribed using oligo(dT) primer and Mo-MLV reverse transcriptase (Invitrogen) with DNAse I (Ambion) treatment for 30 min. The one-tenth of the produced cDNA was amplified by PCR using Taq DNA polymerase (Invitrogen) and two reporter sequence-specific primers. The PCR products were fluorescently labeled by primer extension with 6-arboxyfluorescein (6-FAM) 5'-labeled reporter sequence-specific primer (2 min at 95 C, 20 s at 68 C and 10 min at 72 C) and these products were digested with 5U of HpaI (New England Biolabs) for 2h at 37 C. The fragments were purified using Qiaquick PCR columns (Qiagen), analyzed on an ABI 3130xL genetic analyzer (Applied Biosystems) with peak positions identified by using a set of X-rhodamine (ROX)-labeled MapMarker1000 molecular weight standards (BioVentures). The raw capillary electrophoresis data was processed using Attagraph software (Attagene).
SMILES,outcome,AC50
CC(c1ccc(O)cc1)c1ccc(O)cc1,inactive,
Clc1cnc(Oc2ccc(Oc3ncc(Cl)cc3Cl)cc2)c(Cl)c1,inactive,
Cc1cc(-c2cc(C)c(N)c(C)c2)cc(C)c1N,inactive,
O=NN1CCCCCCC1,inactive,
Nc1ncn[nH]1,inactive,
[F][Sn]([c]1ccccc1)([c]1ccccc1)[c]1ccccc1,inactive,
CCCCS(=O)(=O)Cl,inactive,
C=C(C)C(=O)OCC(CC)CCCC (stereo not given),inactive,
CCCCN(CCCC)C(=S)[S-].CCCCN(CCCC)C(=S)[S-].[Ni+2],inactive,
CCOCn1c(-c2ccc(Cl)cc2)c(C#N)c(Br)c1C(F)(F)F,,1.1 µM (active)
CN(C1CCCCC1)C1CCCCC1,inactive,
C[C@]12CC[C@@H](O)C[C@@H]1CC[C@@H]1[C@@H]2CC[C@]2(C)C(=O)CC[C@@H]12,inactive,
CCCCC(CC)C(=O)Cl (stereo not given),inactive,
O=NN1CCOCC1,inactive,
C=CC(Cl)CCl (stereo not given),inactive,
Cc1cc(SCc2sc(-c3ccc(C(F)(F)F)c(F)c3)nc2C)ccc1OCC(=O)O,inactive,
CC(C)=CC1C(C(=O)OCc2cccc(Oc3ccccc3)c2)C1(C)C (stereo not given),inactive,
CCC[CH2][Sn]([CH2]CCC)([CH2]CCC)[CH2]CCC,,5.89 µM (active)
CN(N=O)c1ccc([N+](=O)[O-])cc1,inactive,
c1cc[c]([Sb]([c]2ccccc2)[c]2ccccc2)cc1,inactive,

SMILES,outcome,AC50
CC1(C)[C@H](C(=O)O[C@H](C#N)c2cccc(Oc3ccccc3)c2)[C@@H]1/C=C(\Cl)C(F)(F)F,inactive,
Oc1c(Cl)cc(Cl)cc1Cl,inactive,
OCCCCO,inactive,
COc1ccc([N+](=O)[O-])cc1O,inactive,
CC(=O)CN(CC(C)=O)N=O,inactive,
CC(C)[C@H](C(=O)OC(C#N)c1cccc(Oc2ccccc2)c1)c1ccc(OC(F)F)cc1 (stereo not given in full),inactive,
CC(C)N(C(=O)CCl)c1ccccc1,inactive,
Nc1ccc(-c2ccccc2)cc1,inactive,
C=C(C)C(=O)OCCCCOC(=O)C(=C)C,inactive,
CCCCN(CCCC)C(=S)S,,146 µM (active)
ClCCCCl,inactive,
O=C(Cc1ccccc1)OCCc1ccccc1,inactive,
ClCc1ccccc1Cl,inactive,
Cc1cc(Cl)ccc1N,inactive,
BrCc1ccc(Br)cc1,inactive,
ClCCN1CCOCC1,inactive,
Cc1ccccc1OP(=O)(Oc1ccccc1)Oc1ccccc1,,64.2 µM (active)
O=c1[nH]c(=O)n(Cl)c(=O)n1Cl,inactive,
CCC(C)(C#N)N=NC(C)(C#N)CC (stereo not given),inactive,
O=[N+]([O-])c1ccc(Nc2ccccc2)cc1,,163 µM (active)
